Inconclusive results are not listed. Active and inactive are the calls of the source. Unless noted, calls follow the shape of the dose curve; as a rule, active = well fitted curve in the direction sought with a large enough effect in the repeat runs; inconclusive = weak or mixed curves; inactive = no such curve, though single readings can be large; an effect the other way counts as inactive or inconclusive.
Columns and labels:
[1] = target: Retinoic acid receptor RXR-alpha (Homo sapiens) (UniProt P19793); test: qHTS assay to identify small molecule agonists of the RXR signaling pathway (AID 1159527; calls by dose curve; also: nearly all actives have a fitted effect of over 35% in size)
How it was run: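 16 hr incubation of compound-treated RXR-alpha-UAS-bla HEK 293T cells (2% charcoal-stripped FBS, 37 C) preceded a 2 hr room-temperature LiveBLAzer FRET substrate step and blue/green fluorescence measurement.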

[2] = qHTS assay to identify small molecule agonists of the RXR signaling pathway - cell viability counter screen (AID 1159529);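 also: HEK 293T cells carrying an RXR-alpha UAS beta-lactamase reporter; series mostly up to about 77 µM; nearly all actives have a fitted effect of over 50% in size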
How it was run: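 In this parallel viability measure, GeneBLAzer RXR-alpha HEK 293T cells (2% charcoal-stripped FBS) were given a 5 hr preincubation, treated with compounds 16 hr at 37 C, and read by CellTiter-Glo luminescence.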

[3] = qHTS assay to identify small molecule antagonists of the retinoid acid receptor (RAR) signaling pathway - cell viability counter screen (AID 1159551); also: nearly all actives have a fitted effect of over 35% in size
How it was run: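 Luminescent ATP quantitation (CellTiter-Glo) gave cell viability in C3RL4 cells exposed to test chemicals for 6 h at 37 C alongside 1 uM final retinol.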

[4] = qHTS assay to identify small molecule antagonists of the estrogen related receptor (ERR) signaling pathway from Tox21 library - cell viability counter screen (AID 1224834); also: nearly all actives have a fitted effect of over 30% in size
How it was run: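 Fluorescence from CellTiter-Fluor gives the viability read-out, taken 30 min after reagent addition. Before that, ERR cells seeded 6 h earlier were incubated with compounds for 17.5 h at 37 C.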

[5] = target: Luciferin 4-monooxygenase (Photinus pyralis) (UniProt P08659); test: qHTS assay to identify small molecule inhibitors of firefly luciferase (AID 1224835); also: series mostly up to about 120 µM; nearly all actives have a fitted effect of over 25% in size
How it was run: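 Inhibition of purified Photinus luciferase is measured by luminescence. Substrate levels (D-luciferin, ATP) sit at their KM values. Each compound is tested in a concentration series.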

[6] = qHTS assay to identify small molecule agonists of the constitutive androstane receptor (CAR) signaling pathway - cell viability counter screen (AID 1224836); also: series mostly up to about 92 µM; nearly all actives have a fitted effect of over 45% in size
How it was run: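 Using CellTiter-Fluor, viability of HepG2 cells harbouring hCAR and CYP2B6-2.2kb was measured following 23 h incubation with a 15-concentration compound series plus PK11195 (0.75 uM final).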

[7] = qHTS assay to identify small molecule antagonists of the constitutive androstane receptor (CAR) signaling pathway - cell viability counter screen (AID 1224837); also: series mostly up to about 92 µM; nearly all actives have a fitted effect of over 45% in size
How it was run: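 HepG2-CYP2B6-hCAR cells, 2500/well, 4 hr pre-incubation; compound titration, 15 conc.; CITCO 50 nM final; 23 hr, 37 C/5% CO2; CellTiter-Fluor, fluorescence intensity.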

[8] = target: Nuclear receptor subfamily 1 group I member 3 (Homo sapiens) (UniProt Q14994); test: qHTS assay to identify small molecule antagonists of the constitutive androstane receptor (CAR) signaling pathway (AID 1224838);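 also: HepG2 cells stably expressing hCAR with CYP2B6 luciferase reporter stimulated by CITCO; nearly all actives have a fitted effect of over 40% in size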
How it was run: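 HepG2-CYP2B6-hCAR cells; 4 h pre-incubation; cpd (15 conc) + CITCO 50 nM final; 24 h, 37 C/5% CO2; ONE-Glo, luminescence.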

[9] = target: Nuclear receptor subfamily 1 group I member 3 (Homo sapiens) (UniProt Q14994); test: qHTS assay to identify small molecule agonists of the constitutive androstane receptor (CAR) signaling pathway (AID 1224839);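 also: HepG2 cells stably carrying human CAR and a CYP2B6 luciferase reporter; series mostly up to about 92 µM; nearly all actives have a fitted effect of over 15% in size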
How it was run: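 Double-stable HepG2 cells (hCAR, CYP2B6-2.2kb) seeded 4 h before compound addition. Exposure 24 h with 0.75 uM PK11195 final. Luciferase detected by ONE-Glo.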

[10] = qHTS assay to identify small molecule antagonists of the estrogen related receptor signaling pathway with the pleiotropic PPARgamma coactivator (PGC) from Tox21 10K library - cell viability counter screen (AID 1224840; active = well fitted cell-killing curve with a large enough effect in the repeat runs, not every such curve was filed as active; also: nearly all actives have a fitted effect of over 40% in size)
How it was run: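 PGC/ERR cells, 2,000/well; 6 h pre-incubation 37 C/5% CO2; cpd in DMSO via pin tool; 17.5 h 37 C; CellTiter-Fluor, 30 min; fluorescence.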

[11] = qHTS assay to identify small molecule agonists of the estrogen related receptor signaling pathway with the pleiotropic PPARgamma coactivator (PGC) from Tox21 10K library (AID 1224842); also: nearly all actives have a fitted effect of over 15% in size
How it was run: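 Luminescence from One-Glo (30 min, room temperature) measured after PGC/ERR cells had 18 h at 37 C with pinned compound (23 nL in DMSO). Cells had been seeded at 2,000 per well and pre-incubated 6 h.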

[12] = qHTS assay to identify small molecule agonists of the hypoxia (HIF-1) signaling pathway - cell viability counter screen (AID 1224844; calls by dose curve; also: nearly all actives have a fitted effect of over 50% in size)
How it was run: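 ME-180 HRE-bla cells, 2,000/well, 0.5% dialyzed FBS; 5 hr settle, 17 hr compound at 37C/5% CO2; CCF4-AM reporter read first, then CellTiter-Glo luminescence after 30 min RT.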

[13] = qHTS assay to identify small molecule agonists of H2AX (AID 1224845; active = well fitted activation curve with a large enough effect in the signal ratio in the repeat runs, not every such curve was filed as active; the % refers to the signal ratio)
How it was run: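 Phospho-H2AX Ser139 measured by HTRF (ex 320 nm; em 665 and 620 nm) after 24 hr antibody incubation. Compounds, 15 concentrations, 0.76% DMSO, were applied to CHO-K1 cells for 3hr at 37C before lysis.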

[14] = qHTS assay to identify small molecule antagonists of the estrogen related receptor signaling pathway with the pleiotropic PPARgamma coactivator (PGC) from Tox21 10K library (AID 1224841; call rule not given here; also: series mostly up to about 92 µM; actives are mostly falling curves and most rising ones were filed inactive; nearly all actives have a fitted effect of over 50% in size)
How it was run: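 PGC/ERR cell line, 2,000 cells/well; 6 h pre-incubation 37 C/5% CO2; compounds (DMSO) pinned in; 18 h, 37 C; One-Glo, 30 min RT; luminescence.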

[15] = qHTS assay to identify small molecule antagonists of the estrogen related receptor (ERR) signaling pathway (AID 1224819;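 also: luminescence from an ERR-driven luciferase reporter measured with One-Glo reagent; series mostly up to about 46 µM; nearly all actives have a fitted effect of over 50% in size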)
How it was run: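 Seed ERR cells 2,000/well; rest 6 h at 37 C/5% CO2; pin compounds in DMSO; incubate 18 h at 37 C; add One-Glo; wait 30 min at room temperature; measure luminescence.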

[16] = qHTS assay to identify small molecule agonists of the estrogen related receptor (ERR) signaling pathway (AID 1224820)
How it was run: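 Quantitative HTS of the LOPAC library used NTP ERR reporter cells treated 18 h at 37 C. Signal is luminescence after One-Glo addition and a 30 min room-temperature incubation.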

[17] = qHTS assay to identify small molecule agonists of the estrogen related receptor signaling pathway with the pleiotropic PPARgamma coactivator (PGC) (AID 1224823)
How it was run: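 Cell-based luciferase assay in the NTP-supplied PGC/ERR line, 2,000 cells/well; 18 h compound exposure at 37 C, luminescence after One-Glo.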

[18] = target: Thyrotropin receptor (Homo sapiens) (UniProt P16473); test: qHTS assay to identify small molecule agonists of the thyroid stimulating hormone receptor (TSHR) signaling pathway (AID 1224843; calls by dose curve; also: nearly all actives have a fitted effect of over 45% in size; also: potency is read from the fitted curve at half-maximal effect)
How it was run: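 HEK293 cells stably bearing the thyrotropin receptor were plated at 800 cells/well and challenged with compound (30 min, RT). Accumulated cAMP was quantified via cAMP-d2 competing for cryptate-tagged antibody.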
% is scaled to controls: 0 for no effect and ±100 for the full control effect.

Sequence of Thyrotropin receptor (Homo sapiens) (P16473 whole entry, looked up): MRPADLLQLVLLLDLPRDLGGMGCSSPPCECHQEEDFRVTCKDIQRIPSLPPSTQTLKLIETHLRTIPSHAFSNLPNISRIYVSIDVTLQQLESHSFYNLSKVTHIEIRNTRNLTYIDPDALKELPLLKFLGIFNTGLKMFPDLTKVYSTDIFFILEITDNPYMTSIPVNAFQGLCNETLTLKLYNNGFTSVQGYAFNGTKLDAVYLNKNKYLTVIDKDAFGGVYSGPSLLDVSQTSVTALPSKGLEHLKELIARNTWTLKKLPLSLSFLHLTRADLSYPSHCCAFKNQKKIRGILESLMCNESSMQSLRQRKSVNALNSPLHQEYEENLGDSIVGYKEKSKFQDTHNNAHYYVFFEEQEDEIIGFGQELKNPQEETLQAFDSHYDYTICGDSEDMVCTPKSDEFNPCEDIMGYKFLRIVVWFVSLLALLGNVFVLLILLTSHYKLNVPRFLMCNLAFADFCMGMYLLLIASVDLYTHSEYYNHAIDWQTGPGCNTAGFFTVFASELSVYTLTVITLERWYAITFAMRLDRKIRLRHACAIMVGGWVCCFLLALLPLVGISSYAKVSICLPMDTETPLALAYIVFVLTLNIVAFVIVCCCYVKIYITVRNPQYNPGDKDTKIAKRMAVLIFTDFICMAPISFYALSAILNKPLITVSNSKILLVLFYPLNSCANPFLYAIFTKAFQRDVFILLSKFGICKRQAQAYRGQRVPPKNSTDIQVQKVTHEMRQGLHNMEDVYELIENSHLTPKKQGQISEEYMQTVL
Sequence of Luciferin 4-monooxygenase (Photinus pyralis) (P08659 whole entry, looked up): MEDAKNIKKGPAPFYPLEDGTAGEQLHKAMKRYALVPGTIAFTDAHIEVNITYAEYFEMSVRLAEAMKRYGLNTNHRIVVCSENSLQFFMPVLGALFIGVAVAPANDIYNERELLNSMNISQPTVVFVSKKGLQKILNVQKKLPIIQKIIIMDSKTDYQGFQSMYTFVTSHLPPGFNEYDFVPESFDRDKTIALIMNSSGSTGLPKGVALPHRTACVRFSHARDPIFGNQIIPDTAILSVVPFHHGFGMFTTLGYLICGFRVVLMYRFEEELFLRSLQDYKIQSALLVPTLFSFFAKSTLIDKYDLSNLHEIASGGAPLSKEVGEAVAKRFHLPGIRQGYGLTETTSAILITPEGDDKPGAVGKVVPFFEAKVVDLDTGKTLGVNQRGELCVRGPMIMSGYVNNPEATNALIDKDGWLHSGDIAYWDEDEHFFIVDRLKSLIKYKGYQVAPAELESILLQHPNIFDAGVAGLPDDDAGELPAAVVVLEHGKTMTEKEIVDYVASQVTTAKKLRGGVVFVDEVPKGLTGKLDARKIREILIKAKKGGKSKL
Sequence of Retinoic acid receptor RXR-alpha (Homo sapiens) (P19793 whole entry, looked up): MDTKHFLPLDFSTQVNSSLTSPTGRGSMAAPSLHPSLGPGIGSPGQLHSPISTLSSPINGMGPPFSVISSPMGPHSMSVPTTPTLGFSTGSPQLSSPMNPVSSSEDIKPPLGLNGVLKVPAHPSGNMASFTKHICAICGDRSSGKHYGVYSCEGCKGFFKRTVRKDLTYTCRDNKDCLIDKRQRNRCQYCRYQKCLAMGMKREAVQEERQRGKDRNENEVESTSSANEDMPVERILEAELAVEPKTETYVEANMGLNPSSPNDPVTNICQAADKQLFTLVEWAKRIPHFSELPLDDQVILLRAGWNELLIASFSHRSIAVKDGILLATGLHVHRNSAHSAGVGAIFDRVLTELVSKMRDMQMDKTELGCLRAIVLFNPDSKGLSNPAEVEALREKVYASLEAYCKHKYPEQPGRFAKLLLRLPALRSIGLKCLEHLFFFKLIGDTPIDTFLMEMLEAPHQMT
Sequence of Nuclear receptor subfamily 1 group I member 3 (Homo sapiens) (Q14994 whole entry, looked up): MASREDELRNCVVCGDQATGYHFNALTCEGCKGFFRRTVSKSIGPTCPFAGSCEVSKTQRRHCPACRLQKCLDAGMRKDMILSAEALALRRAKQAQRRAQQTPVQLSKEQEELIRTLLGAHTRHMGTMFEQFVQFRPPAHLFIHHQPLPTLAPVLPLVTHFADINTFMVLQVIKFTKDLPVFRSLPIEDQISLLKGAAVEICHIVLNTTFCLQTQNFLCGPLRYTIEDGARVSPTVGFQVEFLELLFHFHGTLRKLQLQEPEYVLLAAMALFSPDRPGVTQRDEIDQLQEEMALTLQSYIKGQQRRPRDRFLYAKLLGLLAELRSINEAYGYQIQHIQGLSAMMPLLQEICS

CCCCCCCCC(=O)Cl
inactive: Potency [1] | outcome [2] | outcome [3] | Potency [4] | Potency [5] | Potency [6] | Potency [7] | outcome [8] | Potency [9] | outcome [10] | outcome [11] | outcome [12] | outcome [13]

CC(C)CCCCOC(=O)c1ccccc1C(=O)OCCCCC(C)C
inactive: Potency [1] | outcome [2] | outcome [3] | Potency [4] | Potency [5] | Potency [6] | Potency [7] | outcome [8] | Potency [9] | outcome [10] | Potency [14] | outcome [11] | outcome [12] | outcome [13]

CCCCCCOC(=O)CC
inactive: Potency [1] | outcome [2] | outcome [3] | Potency [4] | Potency [5] | Potency [6] | Potency [7] | outcome [8] | Potency [9] | outcome [10] | Potency [14] | outcome [11] | outcome [13]

NC(CO)C(=O)NNCc1ccc(O)c(O)c1O (centres undefined)
inactive: Potency [1] | outcome [2] | outcome [3] | outcome [15] | outcome [16] | outcome [17] | Potency [4] | Potency [5] | Potency [6] | Potency [7] | outcome [10] | Potency [14] | outcome [11] | outcome [12]

Cc1ccsc1/C=C/C1=NCCCN1C
inactive: Potency [1] | outcome [2] | outcome [3] | Potency [4] | Potency [5] | Potency [6] | Potency [7] | outcome [8] | Potency [9] | outcome [10] | Potency [14] | outcome [11] | Potency [18] | outcome [12] | outcome [13]

CC(CO)c1ccccc1 (centres undefined)
inactive: Potency [1] | outcome [2] | outcome [3] | Potency [4] | Potency [5] | Potency [6] | Potency [7] | outcome [8] | Potency [9] | Potency [18] | outcome [13]

N#Cc1ccc(C(=O)O)cc1
inactive: Potency [1] | outcome [2] | outcome [3] | Potency [4] | Potency [5] | Potency [6] | Potency [7] | outcome [8] | Potency [9] | outcome [10] | Potency [14] | outcome [11] | outcome [13]

Cc1nc2n(c(=O)c1CCN1CCC(c3noc4cc(F)ccc34)CC1)CCC[C@H]2O
inactive: activation [1] 4.51% [at 15.8 µM] | activity change, negative = cytotoxicity [2] -5.89% [at 15.8 µM] | activity change, negative = cytotoxicity [3] 0.276% [at 19 µM] | viability change, negative = cytotoxic [4] 0.131% [at 19 µM] | activity change, negative = inhibition [5] 0.0649% [at 23.6 µM] | viability change, negative = cytotoxic [6] 2.64% [at 19 µM] | activity change, negative = cytotoxicity [7] 1.56% [at 19 µM] | activity, negative = inhibition [8] 20.8% [at 19 µM] | activation [9] -1.43% [at 19 µM] | viability change, negative = cytotoxic [10] 11.2% [at 19 µM] | activity, negative = inhibition [14] -0.225% [at 19 µM] | activation [11] -0.0623% [at 19 µM] | activation [18] -7.95% [at 19 µM] | activity change, negative = cytotoxicity [12] 1.15% [at 15.8 µM] | activation (H2AX phosphorylation) [13] -1.87% [at 31.6 µM]

CCC(C=O)CC
inactive: Potency [1] | outcome [2] | outcome [3] | Potency [4] | Potency [5] | Potency [6] | Potency [7] | outcome [8] | Potency [9] | outcome [10] | Potency [14] | outcome [13]

CC(C)(C)NC(N)=O
inactive: Potency [1] | outcome [2] | outcome [3] | Potency [4] | Potency [5] | Potency [6] | Potency [7] | outcome [8] | Potency [9] | outcome [10] | Potency [14] | outcome [11] | outcome [12] | outcome [13]

CCN1CCc2nc(N)oc2CC1
inactive: Potency [1] | outcome [2] | outcome [3] | Potency [4] | Potency [5] | Potency [6] | Potency [7] | outcome [8] | Potency [9] | outcome [10] | Potency [18] | outcome [12] | outcome [13]

COC(=O)CCc1ccc(OCC(O)CNC(C)C)cc1 (centres undefined)
inactive: Potency [1] | outcome [2] | outcome [3] | Potency [4] | Potency [5] | Potency [6] | Potency [7] | outcome [8] | Potency [9] | outcome [10] | Potency [14] | outcome [11] | Potency [18] | outcome [12] | outcome [13]

Cc1ccc(C=O)cc1C
inactive: Potency [1] | outcome [2] | outcome [3] | Potency [4] | Potency [5] | Potency [6] | Potency [7] | outcome [8] | Potency [9] | outcome [10] | Potency [18] | outcome [12] | outcome [13]

O=C1c2ccccc2C(=O)N1CCl
inactive: Potency [1] | outcome [2] | outcome [3] | Potency [4] | Potency [5] | Potency [6] | Potency [7] | outcome [8] | outcome [10] | Potency [14] | outcome [11] | outcome [13]

CC/C=C\CC1=C(C)CCC1=O
inactive: Potency [1] | outcome [2] | outcome [3] | Potency [5] | Potency [6] | Potency [7] | outcome [8] | Potency [9] | outcome [10] | Potency [14] | outcome [11] | outcome [12] | outcome [13]

C=C(C)C(=O)OCC(C)(C)COC(=O)C(=C)C
inactive: Potency [1] | outcome [2] | outcome [3] | Potency [6] | Potency [7] | outcome [8] | Potency [9] | outcome [10] | Potency [14] | outcome [11] | outcome [12] | outcome [13]

COCCOC(=O)C1=C(C)NC(C)=C(C(=O)OC(C)C)C1c1cccc([N+](=O)[O-])c1 (centres undefined)
inactive: Potency [1] | outcome [2] | outcome [3] | Potency [5] | Potency [6] | Potency [7] | outcome [8] | outcome [10] | Potency [18] | outcome [13]

CN=C(NC#N)Nc1ccc(C2=NNC(=O)CC2C)cc1 (centres undefined)
inactive: Potency [1] | outcome [2] | outcome [3] | Potency [4] | Potency [5] | Potency [6] | Potency [7] | outcome [8] | outcome [10] | Potency [14] | outcome [11] | outcome [12] | outcome [13]

COCCOCCOCCOCCOCCO
inactive: Potency [1] | outcome [2] | outcome [3] | Potency [5] | Potency [6] | Potency [7] | outcome [8] | Potency [9] | Potency [14] | outcome [11] | Potency [18] | outcome [12] | outcome [13]

O=C(OCC(O)CO)c1ccccc1Nc1ccnc2c(C(F)(F)F)cccc12 (centres undefined)
inactive: Potency [1] | outcome [2] | outcome [3] | Potency [6] | Potency [7] | outcome [8] | Potency [9] | outcome [10] | Potency [18] | outcome [13]

Oc1cn2c(n1)Nc1ccc(Cl)c(Cl)c1C2
active: Potency [18] 0.73 µM
inactive: activation [1] 5.44% [at 15.8 µM] | activity change, negative = cytotoxicity [2] -0.221% [at 15.8 µM] | activity change, negative = cytotoxicity [3] 3.75% [at 19 µM] | viability change, negative = cytotoxic [6] -4.95% [at 19 µM] | activity change, negative = cytotoxicity [7] 5.38% [at 19 µM] | activity, negative = inhibition [8] 39.2% [at 19 µM] | activation [9] 5.1% [at 19 µM] | viability change, negative = cytotoxic [10] 5.01% [at 19 µM] | activity change, negative = cytotoxicity [12] -1.47% [at 15.8 µM] | activation (H2AX phosphorylation) [13] -0.0397% [at 31.6 µM]

Source: PubChem BioAssay (Tox21)
